{"source": "PubChem BioAssay", "key": {"[1]": {"assay": "growth inhibition, single agents and combos, ICB984, cell-based, cisplatin or BGB combos, synergistic combos for chromothripsis tumors (AID 1671451; call rule not given here;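 note: cells exposed for 96 hours before readout; 0% = vehicle DMSO and 100% = killing by high DMSO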)", "conditions": "ICB984 medulloblastoma cells, drug combinations, stronger effect = higher value"}, "[2]": {"assay": "growth inhibition, single agents and combos, LFS_MB_1R, cell-based, cisplatin or BGB combos, synergistic combos for chromothripsis tumors (AID 1671452);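 note: cells exposed for 96 hours before readout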", "conditions": "LFS_MB_1R medulloblastoma cells, stronger effect = higher value"}, "[3]": {"assay": "growth inhibition, single agents and combos, HTB85, cell-based, BGB or cisplatin IC20 combos, synergistic combos for chromothripsis tumors (AID 1671453);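 note: cells exposed for 96 hours before readout; 0% = vehicle DMSO and 100% = high DMSO killing control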", "conditions": "HTB85 osteosarcoma cells, drug combinations, stronger effect = higher value"}, "[4]": {"assay": "growth inhibition, single agents and combos, CRL2098, cell-based, BGB or cisplatin IC20 combos, synergistic combos for chromothripsis tumors (AID 1671454);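 note: cells exposed for 96 h before readout; 0% = vehicle DMSO and 100% = killing by high DMSO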", "conditions": "CRL2098 osteosarcoma cells, drug combinations, stronger effect = higher value"}, "[5]": {"assay": "growth inhibition, single agents and combos, HD-MB03, cell-based, BGB or cisplatin IC20 combos, synergistic combos for chromothripsis tumors (AID 1671455; in the data active = inhibition above about 83%;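 note: 0% = vehicle DMSO and 100% = high DMSO as cytotoxic control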)", "conditions": "HD-MB03 medulloblastoma cells, stronger effect = higher value"}, "[6]": {"assay": "growth inhibition, single agents and combos, UWB1.289, cell-based, BGB or cisplatin combos, synergistic combos for chromothripsis tumors (AID 1671456);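 note: cells exposed to compound for four days; 0% = vehicle DMSO and 100% = killing by high DMSO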", "conditions": "UWB1.289 ovarian carcinoma cells, stronger effect = higher value"}, "[7]": {"assay": "growth inhibition, single agents and combos, LFS_MB_2R, cell-based, cisplatin combos, synergistic combos for chromothripsis tumors (AID 1671457);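 note: cells exposed to compound for four days before readout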", "conditions": "LFS_MB_2R medulloblastoma cells, stronger effect = higher value"}, "[8]": {"assay": "growth inhibition, MDA-MB-436, cell-based, BGB or cisplatin combos, synergistic combos for chromothripsis tumors (AID 1671458; call rule not given here;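 note: cells exposed for 96 hours; 0% = vehicle DMSO and 100% = killing by high DMSO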)", "conditions": "MDA-MB-436 breast carcinoma growth inhibition, drug combinations, stronger effect = higher value"}, "[9]": {"assay": "UWB1.289_BRCA1 ovarian cancer growth, cell-based, BGB or cisplatin combinations (AID 1671459)", "conditions": "UWB1.289 BRCA1 ovarian carcinoma, drug combinations, stronger effect = higher value"}, "[10]": {"assay": "drug combination toxicity in non-malignant astrocytes – cell-based, BGB or cisplatin IC20 combos, cytotoxicity control for chromothriptic childhood tumor combination screen (AID 1671460);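 note: cells exposed to compounds for 96 hours before viability readout; 0% = vehicle and 100% = killing control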", "conditions": "Human astrocytes, viability inhibition, drug combinations, at 0.5 µM, stronger effect = higher value"}, "[11]": {"assay": "BT084 cell growth, single and combined drugs, ICGC_MB145, cisplatin and BGB IC40 combos (AID 1671461);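 note: cells exposed to drugs for 96 hours; 0% = vehicle DMSO and 100% = high DMSO full killing control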", "conditions": "BT084 medulloblastoma cells, drug combinations, stronger effect = higher value"}, "[12]": {"assay": "RCMB18 cell growth, single agent and combined, cisplatin and BGB IC40 combos (AID 1671462);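 note: cells exposed to compound for four days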", "conditions": "RCMB18 medulloblastoma cells, stronger effect = higher value"}, "[13]": {"assay": "CRL1545 cell growth, single agent and combined, cisplatin and BGB IC20 combos (AID 1671464);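 note: cells exposed to compound for 96 hours before readout; 0% = vehicle DMSO and 100% = high DMSO killing control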", "conditions": "CRL1545 osteosarcoma cells, stronger effect = higher value"}, "[14]": {"conditions": "measured here: combination with cisplatin, at 0.5 µM"}, "[15]": {"conditions": "measured here: combination with cisplatin, at 5 µM"}}, "note": "Calls of active or inactive are those of the source. Cut-off read from the data, not from the text of the source, unless noted: active = inhibition above about 80%; inactive = the rest."}
{"smiles": "CCn1cc(C(=O)O)c(=O)c2cc(F)c(N3CCNCC3)cc21", "values": [{"measurement": "inhibition", "setting": "[1]; BGB IC40 combo, at 0.05 µM", "value": -41.7, "unit": "%"}, {"measurement": "inhibition", "setting": "[1]; at 0.5 µM", "value": "-9.23% (inactive)"}, {"measurement": "inhibition", "setting": "[1]; cisplatin combo, at 0.05 µM", "value": -41.7, "unit": "%"}, {"measurement": "inhibition", "setting": "[1]; cisplatin combo, at 0.5 µM", "value": -13, "unit": "%"}, {"measurement": "inhibition", "setting": "[1]; cisplatin combo, at 5 µM", "value": -17.2, "unit": "%"}, {"measurement": "inhibition", "setting": "[1]; measured here: 5 uM single agent, at 5 µM", "value": -7.24, "unit": "%"}, {"measurement": "inhibition", "setting": "[2]; at 0.5 µM", "value": "16.4% (inactive)"}, {"measurement": "inhibition", "setting": "[2]; measured here: combination with BGB IC40, at 0.05 µM", "value": -0.695, "unit": "%"}, {"measurement": "inhibition", "setting": "[2]; [14]", "value": 26.1, "unit": "%"}, {"measurement": "inhibition", "setting": "[2]; [15]", "value": 22.9, "unit": "%"}, {"measurement": "inhibition", "setting": "[3]; at 0.5 µM", "value": "-8.02% (inactive)"}, {"measurement": "inhibition", "setting": "[3]; measured here: with BGB IC20, at 0.5 µM", "value": -33.2, "unit": "%"}, {"measurement": "inhibition", "setting": "[3]; measured here: with BGB IC20, at 5 µM", "value": -19.1, "unit": "%"}, {"measurement": "inhibition", "setting": "[3]; measured here: with cisplatin IC20, at 0.5 µM", "value": 12.6, "unit": "%"}, {"measurement": "inhibition", "setting": "[3]; measured here: with cisplatin IC20, at 5 µM", "value": -7.29, "unit": "%"}, {"measurement": "inhibition", "setting": "[3]; single agent, at 5 µM", "value": 1.89, "unit": "%"}, {"measurement": "inhibition", "setting": "[4]; at 0.5 µM", "value": "-43.9% (inactive)"}, {"measurement": "inhibition", "setting": "[4]; measured here: combination with BGB at IC20, at 0.5 µM", "value": -32.8, "unit": "%"}, {"measurement": "inhibition", "setting": "[4]; measured here: combination with cisplatin at IC20, at 0.5 µM", "value": -33.5, "unit": "%"}, {"measurement": "inhibition", "setting": "[5]; at 0.5 µM", "value": "-1.96% (inactive)"}, {"measurement": "inhibition", "setting": "[5]; measured here: combo with BGB at IC20, at 0.5 µM", "value": -6.97, "unit": "%"}, {"measurement": "inhibition", "setting": "[5]; measured here: combo with cisplatin at IC20, at 0.5 µM", "value": 4.39, "unit": "%"}, {"measurement": "inhibition", "setting": "[6]; at 0.5 µM", "value": "3.04% (inactive)"}, {"measurement": "inhibition", "setting": "[6]; measured here: inhibition with BGB combination, at 0.05 µM", "value": -22.6, "unit": "%"}, {"measurement": "inhibition", "setting": "[6]; measured here: inhibition with cisplatin combination, at 0.05 µM", "value": -1.67, "unit": "%"}, {"measurement": "inhibition", "setting": "[7]; at 0.5 µM", "value": "-18.9% (inactive)"}, {"measurement": "inhibition", "setting": "[7]; [14]", "value": -13.2, "unit": "%"}, {"measurement": "inhibition", "setting": "[7]; [15]", "value": -11.8, "unit": "%"}, {"measurement": "inhibition", "setting": "[8]; at 0.5 µM", "value": "-18.4% (inactive)"}, {"measurement": "inhibition", "setting": "[8]; measured here: BGB combination, at 0.5 µM", "value": -12.8, "unit": "%"}, {"measurement": "inhibition", "setting": "[8]; measured here: BGB combination, at 5 µM", "value": -3.58, "unit": "%"}, {"measurement": "inhibition", "setting": "[8]; measured here: cisplatin combination, at 0.5 µM", "value": -41.9, "unit": "%"}, {"measurement": "inhibition", "setting": "[8]; measured here: cisplatin combination, at 5 µM", "value": -18.8, "unit": "%"}, {"measurement": "inhibition", "setting": "[9]; BGB combination, concentration series, at 5 µM", "value": -3.45, "unit": "%"}, {"measurement": "inhibition", "setting": "[9]; at 0.5 µM", "value": "2.01% (inactive)"}, {"measurement": "inhibition", "setting": "[9]; cisplatin combination, concentration series, at 5 µM", "value": 12.5, "unit": "%"}, {"measurement": "inhibition", "setting": "[10]", "value": "5.02% (inactive)"}, {"measurement": "inhibition", "setting": "[10]; measured here: combo with BGB IC20", "value": 10.6, "unit": "%"}, {"measurement": "inhibition", "setting": "[10]; measured here: combo with cisplatin IC20", "value": -14.6, "unit": "%"}, {"measurement": "inhibition", "setting": "[11]; at 0.5 µM", "value": "-27.2% (inactive)"}, {"measurement": "inhibition", "setting": "[11]; cisplatin combination, at 0.5 µM", "value": -24.4, "unit": "%"}, {"measurement": "inhibition", "setting": "[11]; cisplatin combination, at 5 µM", "value": -61.7, "unit": "%"}, {"measurement": "inhibition", "setting": "[11]; measured here: BGB IC40 combination 0.05 uM, at 0.05 µM", "value": -27.3, "unit": "%"}, {"measurement": "inhibition", "setting": "[11]; single agent, at 5 µM", "value": -32.3, "unit": "%"}, {"measurement": "inhibition", "setting": "[12]; at 0.5 µM", "value": "-5.94% (inactive)"}, {"measurement": "inhibition", "setting": "[12]; cisplatin combo, at 5 µM", "value": -71.7, "unit": "%"}, {"measurement": "inhibition", "setting": "[12]; measured here: BGB IC40 combination, at 0.05 µM", "value": -15.2, "unit": "%"}, {"measurement": "inhibition", "setting": "[12]; [14]", "value": 20.7, "unit": "%"}, {"measurement": "inhibition", "setting": "[12]; single agent, at 5 µM", "value": -42.9, "unit": "%"}, {"measurement": "inhibition", "setting": "[13]; at 0.5 µM", "value": "-19.2% (inactive)"}, {"measurement": "inhibition", "setting": "[13]; measured here: with BGB IC20 combination, at 0.5 µM", "value": -33.4, "unit": "%"}, {"measurement": "inhibition", "setting": "[13]; measured here: with cisplatin IC20 combination, at 0.5 µM", "value": -12.1, "unit": "%"}, {"measurement": "inhibition", "setting": "[13]; single agent, at 0.05 µM", "value": 20.3, "unit": "%"}, {"measurement": "inhibition", "setting": "[13]; single agent, at 5 µM", "value": 24, "unit": "%"}]}
